Experiment [1] in a line: NCI Yeast Anticancer Drug Screen. Data for the rad50 strain (AID 155).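 Also: 0% = growth of vehicle-only cultures of the same strain.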 Particulars: S. cerevisiae rad50 strain growth inhibition; at 50.0 µM; active compounds read high. The essentials:
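A DNA repair-deficient yeast mutant serves as the test organism; compound-induced growth inhibition is calculated against vehicle-treated cells.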

The nature of experiment [2]: NCI Yeast Anticancer Drug Screen. Data for the mec2-1 strain (AID 157). As to conditions: S. cerevisiae mec2-1 strain, at 50.0 µM, active compounds read high. Summed up: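 Compounds were applied to mec2-1 yeast cells. Their growth was then compared with that of vehicle-treated cultures to give growth inhibition.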
A short description of experiment [3]: NCI Yeast Anticancer Drug Screen. Data for the sgs1 mgt1 strain (AID 161).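 Also: 0% = growth of cultures given vehicle only.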 Particulars: S. cerevisiae sgs1 mgt1 strain, at 50.0 µM, active compounds read high. Summed up: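 This yeast growth screen uses a strain with defined DNA-repair lesions; compound-treated growth is compared with vehicle-treated growth.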
A short description of experiment [4]: NCI Yeast Anticancer Drug Screen. Data for the cln2 rad14 strain (AID 165).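 Also: 0% = growth equal to vehicle treated cultures.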 Particulars: S. cerevisiae cln2 rad14 strain, at 50.0 µM, active compounds read high. The essentials:
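Strain: cln2 rad14 yeast, altered in cell cycle control and DNA damage repair. Read-out: growth inhibition vs vehicle.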

Experiment [5] can be described thus: NCI Yeast Anticancer Drug Screen. Data for the bub3 strain (AID 167). As to conditions: S. cerevisiae bub3 mutant strain, at 50.0 µM, active compounds read high. The essentials: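 Inhibition values come from growth of compound-treated mutant yeast normalised to vehicle-treated controls.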
Experiment [6] in a line: NCI Yeast Anticancer Drug Screen. Data for the mlh1 rad18 strain (AID 175). As to conditions: S. cerevisiae mlh1 rad18 strain growth inhibition; at 50.0 µM; active compounds read high. The essentials: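 A repair-deficient yeast strain is exposed to test compound, and growth is scored relative to vehicle-treated controls.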

Compounds without any hit were thinned out: in the full panel of roughly 79,000, 15% have a hit. Values without a mark were called inactive. Calls of active or inactive are those of the source. Rule as the data show it: active = growth inhibition above about 70%; inactive = the rest.

Take `O/N=C1/CCCc2nonc21`: the growth inhibition in experiment [1] is -18.6%; in experiment [2], -3.15%; in experiment [3], -0.3%; in experiment [4], 4.35%; in experiment [5], -8.2%; in experiment [6] it was -6.5%.
Turning to `CC(C)(O)C1OCC(C2CCC3(C)C4=CCC5C(C)(C)C(O)CCC5(C)C4CCC23C)CC1O` (stereo not given), the growth inhibition in experiment [1] is 23.7%; in experiment [2] it was 27.6%; in experiment [3], 34.8%; in experiment [4] it was 42.6%; in experiment [5], 21.5%; in experiment [6] it was 4.75%.
Consider `CC1(C)C2CCC1C(=O)C(C=O)C2` (stereo not given), for which the growth inhibition in experiment [1] was -10.3%; in experiment [2], 16.1%; in experiment [3], -22.1%; in experiment [4] it was 32.5%; in experiment [5], -40.2%; in experiment [6], -41.8%.
For `CC(C)CN(CC(C)C)C(=O)c1ccc([N+](=O)[O-])cc1`, the growth inhibition is -7.3% in experiment [1]; 22.8% in experiment [2]; 16.9% in experiment [3]; -26.2% in experiment [4]; 38.1% in experiment [5]; 20.9% in experiment [6].
Regarding `Oc1ccc2ccccc2c1/C=N\Sc1ccc(Cl)cc1`, the growth inhibition is 49% in experiment [1]; 34.7% in experiment [2]; 64.1% in experiment [3]; 28.8% in experiment [4]; 32.2% in experiment [5]; 49% in experiment [6].
In the case of `CCCCCCN(CCCCCC)CC(O)c1c(Cl)ccc2ccccc12` (stereo not given), the growth inhibition was 99.1% (active) in experiment [1]; 96.5% (active) in experiment [2]; 99.3% (active) in experiment [3]; 98.6% (active) in experiment [4]; 96.4% (active) in experiment [5]; 98.5% (active) in experiment [6].
As to `COc1cccc(C2c3cc4c(cc3OC(N3CCCC3)C2C)OCO4)c1OC` (stereo not given), the growth inhibition in experiment [1] is 24.8%; in experiment [2], 17.6%; in experiment [3] it was -9.65%; in experiment [4] it was 1%; in experiment [5] it was 11.4%; in experiment [6], 29.9%.
Consider `CCOC(=O)C1C(C)NC(C)C(C(=O)OCC)C1C` (stereo not given), for which the growth inhibition in experiment [1] is 15.9%; in experiment [2] it was 1.05%; in experiment [3], 3.4%; in experiment [4], -44.5%; in experiment [5], 5.3%; in experiment [6], 26.1%.
For the molecule `CC1(CCl)Nc2ccccc2C(=O)N1c1ccc(F)cc1` (stereo not given), the growth inhibition in experiment [1] was -7.55%; in experiment [2], -21.9%; in experiment [3], -0.9%; in experiment [4] it was 1.4%; in experiment [5] it was 14.6%; in experiment [6], -3.35%.
For `O=c1oc2ccc(Br)cc2cc1CCS`, the growth inhibition in experiment [1] was 9.9%; in experiment [2] it was 21.2%; in experiment [3], -4.7%; in experiment [4] it was 10.8%; in experiment [5], 9.55%; in experiment [6], -9.35%.
Take `CCS(=O)(=O)Nc1ccc(NS(=O)(=O)CC)cc1`: the growth inhibition in experiment [1] is 39.7%; in experiment [2] it was 11.3%; in experiment [3] it was 29.1%; in experiment [4], 16.5%; in experiment [5], 17.9%; in experiment [6], 25.4%.
`O=C1C(CCCS)C(c2ccccc2)=NN1c1ccccc1` (stereo not given): the growth inhibition in experiment [1] is 54.9%; in experiment [2], 3.9%; in experiment [3] it was 18.4%; in experiment [4], -12.8%; in experiment [5], 0.45%; in experiment [6], 39%.
For `CCCC(=O)Nc1cc(C(=O)N2C[C@@H]3C[C@]34C2=CC(=O)c2[nH]cc(C)c24)n(COC)c1`, the growth inhibition was 26.5% in experiment [1]; 10.5% in experiment [2]; 30.6% in experiment [3]; 10.1% in experiment [4]; 8.9% in experiment [5]; 47.4% in experiment [6].
As to `CN(C)c1ccn(C2OC(CO)C(O)C2SC(C)(C)C)c(=O)n1` (stereo not given), the growth inhibition is -1.2% in experiment [1]; 3.95% in experiment [2]; -2.05% in experiment [3]; 10.8% in experiment [4]; -1.25% in experiment [5]; 13.8% in experiment [6].
For `Oc1c(O)c(Cc2ccccc2)c(Cc2ccccc2)c(Cc2ccccc2)c1Cc1ccccc1`, the growth inhibition was 40.7% in experiment [1]; -19.8% in experiment [2]; 23.3% in experiment [3]; -44.2% in experiment [4]; -7.15% in experiment [5]; 12.8% in experiment [6].
Regarding `COc1ccccc1NC(=S)N/N=C/c1cccc(C)n1`, the growth inhibition in experiment [1] was 9.45%; in experiment [2] it was -9.9%; in experiment [3], 20.1%; in experiment [4], -3.7%; in experiment [5] it was 5.5%; in experiment [6], 40%.
As for `CCC(=O)/C=C/c1cc(OC)c(OC)c(OC)c1`, the growth inhibition is 7.15% in experiment [1]; -24.9% in experiment [2]; -4.4% in experiment [3]; -36.9% in experiment [4]; -9.1% in experiment [5]; 2.4% in experiment [6].
`Clc1ccc(CNc2nc3ccccc3nc2-c2cccs2)c(Cl)c1`: the growth inhibition in experiment [1] is -0.3%; in experiment [2], 16.8%; in experiment [3], 11.3%; in experiment [4] it was 5.25%; in experiment [5] it was 12.3%; in experiment [6], 18.7%.
Turning to `O=C1c2cc(F)ccc2-c2c(F)cc(F)cc21`, the growth inhibition in experiment [1] is 19.9%; in experiment [2], -6.4%; in experiment [3] it was -2.1%; in experiment [4], 40.5%; in experiment [5], -3.85%; in experiment [6], -8.8%.
As for `COC(C)CCOC(=O)COc1ccccc1` (stereo not given), the growth inhibition is 17.8% in experiment [1]; -10% in experiment [2]; 8.35% in experiment [3]; -11.3% in experiment [4]; 13.8% in experiment [5]; 8.3% in experiment [6].

For the origin of these results see PubChem BioAssay (NCI).
